Screening data from PubChem.
Mtb hypoxia inh: reduces hypoxia-regulated biosensor signal in M. tuberculosis; M. tuberculosis hypoxia-regulated fluorescent reporter, fluorescence; fluorescence inhibition, % (test concentration not listed); actives 0.1% (n = 300,000); AID 1159583; in the data active = fluorescence inhibition mostly above about 23%, no sharp cut-off; inactive = mostly below about 17%
Yp Topo-I inh: Y. pestis Topo-I inhibition via cleavage products | Y. pestis Topo-I cleavage product accumulation, plate reader | activity, % at 10 µM | actives 0.064% (n = 360,000) | AID 504884; in the data active = activity above about 50%, passing the limit was not always enough
Mtb FBA inh: inhibitors of M. tuberculosis fructose-bisphosphate aldolase; P9WQA3; purified M. tuberculosis FBA, fluorescence read-out; inhibition, % at 1 µM; actives 2.3% (n = 360,000); AID 588726;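 also: 0% = vehicle and 100% = reference inhibitor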
Target sequence (P9WQA3 whole entry, looked up): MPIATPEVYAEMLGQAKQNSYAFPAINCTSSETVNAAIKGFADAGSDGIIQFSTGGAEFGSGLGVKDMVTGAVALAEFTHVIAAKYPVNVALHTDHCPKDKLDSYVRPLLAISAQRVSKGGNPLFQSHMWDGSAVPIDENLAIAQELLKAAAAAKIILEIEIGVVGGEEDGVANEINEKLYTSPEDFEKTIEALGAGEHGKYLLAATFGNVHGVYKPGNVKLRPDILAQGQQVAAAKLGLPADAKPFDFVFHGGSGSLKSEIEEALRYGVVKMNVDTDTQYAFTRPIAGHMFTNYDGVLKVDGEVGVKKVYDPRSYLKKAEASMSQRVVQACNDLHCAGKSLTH
PrPC surface inh: cell surface PrPC inhibition, primary TR-FRET screen. P04156. TR-FRET read-out. inhibition, % at 13.8 µM. actives 0.43% (n = 370,000). AID 720596; in the data active = inhibition above about 24%; also: 0% = median of the test wells and 100% = reference compound wells
PrP UTR inh: inhibition of PrP 5' UTR reporter expression; cell-based PrP 5' UTR mRNA reporter, plate reader; inhibition, % (test concentration not listed); actives 0.35% (n = 340,000); in the data active = inhibition above about 52%; also: 0 = median of the neutral control wells
GDH-TPI counter-1: GDH-TPI coupled enzyme inhibition counter-screen; GDH-TPI coupled enzyme counterscreen, NADH absorbance; inhibition, % at 4.8 µM; AID 588335; actives 1.2% (n = 360,000); in the data active = inhibition above about 30%;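 also: 0% = DMSO wells and 100% = wells lacking the enzyme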
Mtb FBA confirm: confirmation of M. tuberculosis fructose-bisphosphate aldolase inhibitors; shares compounds with Mtb FBA inh; inhibition, % at 1 µM; actives 78% (n = 5,600); purified M. tuberculosis FBA, fluorescence read-out;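 also: 0% = vehicle wells and 100% = reference inhibitor wells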
GDH-TPI counter-2: inhibits GDH-TPI coupling enzymes, flagging Mtb FBA hits. actives 81% (n = 5,600). inhibition, % at 1 µM. GDH-TPI coupled enzyme counterscreen, fluorescence. shares compounds with Mtb FBA inh; in the data active = inhibition above about 10%
* = called active by the depositor. A selection: hits, their analogues and other compounds. The true share with any hit is near 3.8%. Rule as the data show it, unless noted: active = inhibition above about 27%; inactive = the rest.

For CCOc1ccccc1CNC(=O)c1ccc2c(c1)N(CC)CCS2 the results were Mtb hypoxia inh 1, Yp Topo-I inh -1, Mtb FBA inh 74*, PrPC surface inh 14, PrP UTR inh 9, GDH-TPI counter-1 14, Mtb FBA confirm 26 and GDH-TPI counter-2 21*.
Screening O=C(NC1CCS(=O)(=O)C1)c1ccc(-c2ccc(Br)cc2)o1 (stereo unspecified) returned Mtb hypoxia inh 6, Yp Topo-I inh 11, Mtb FBA inh 42*, PrPC surface inh -5, PrP UTR inh -56, GDH-TPI counter-1 2, Mtb FBA confirm 25 and GDH-TPI counter-2 17*.
`Cc1ccn2c(NC3CCCCC3)c(-c3cccc(-c4cccc(Cl)c4)c3)nc2c1` gave Yp Topo-I inh 8, Mtb FBA inh 33*, PrPC surface inh 1, PrP UTR inh -22, GDH-TPI counter-1 16, Mtb FBA confirm 113* and GDH-TPI counter-2 101*.
`C=CCC(CC(=O)NC(CO)Cc1ccccc1)C(=O)NCC(OC(=O)C(CC=C)CC(=O)OC(C)(C)C)c1ccccc1` (stereo unspecified) gave Mtb hypoxia inh 4.
`Cc1cc(N2CCOCC2)nc2ccc(NC(=O)C3CCC(C)CC3)cc12` (stereo unspecified) gave Mtb hypoxia inh 1, Yp Topo-I inh -4, Mtb FBA inh 9, PrPC surface inh -1, PrP UTR inh 7 and GDH-TPI counter-1 9.
For COc1ccc(-c2nc3ccc(C)cn3c2Cc2cccc(Cl)c2)cc1OC the results were Mtb FBA inh 33*, PrPC surface inh 6, Mtb FBA confirm 107* and GDH-TPI counter-2 76*.
Screening CN1Cc2c(N3CCOCC3)nc3sc(C(=O)c4ccccc4)c(N)c3c2CC1(C)C returned Mtb hypoxia inh 14, Yp Topo-I inh 3, Mtb FBA inh -1, PrPC surface inh -12, PrP UTR inh -16 and GDH-TPI counter-1 7.
Screening O=C(CCN1C(=O)c2cccc3cccc(c23)C1=O)NCC1CCCO1 (stereo unspecified) returned Mtb hypoxia inh -11, Yp Topo-I inh 3, Mtb FBA inh 34*, PrPC surface inh -27, PrP UTR inh -20, GDH-TPI counter-1 25, Mtb FBA confirm 156* and GDH-TPI counter-2 97*.
`COc1ccc2cc(C(=O)C3CCCN(Cc4ccccn4)C3)ccc2c1` (stereo unspecified) gave Mtb hypoxia inh 5, Yp Topo-I inh -4, Mtb FBA inh 41*, PrPC surface inh -3, PrP UTR inh -11, GDH-TPI counter-1 6, Mtb FBA confirm active and GDH-TPI counter-2 active.
COc1cc(C=NNC(=O)c2ccc(O)cc2)ccc1Oc1ccc([N+](=O)[O-])cn1 was read as Mtb hypoxia inh -1.
`CCCc1cc(=O)oc2cc(C)cc(OC(C)C(=O)NCc3ccccn3)c12` (stereo unspecified) gave Mtb hypoxia inh 4, Yp Topo-I inh 4, Mtb FBA inh 65*, PrPC surface inh 5, PrP UTR inh -18, GDH-TPI counter-1 13, Mtb FBA confirm active and GDH-TPI counter-2 active.
CCCCn1cc(C(=O)c2cc(Br)ccc2O)cc(C#N)c1=O was read as Yp Topo-I inh -5, Mtb FBA inh 4, PrPC surface inh 5, PrP UTR inh -14 and GDH-TPI counter-1 9.
Screening COC(=O)c1ccc2nc(-c3ccc(OC)c(OC)c3)c(Cc3ccccc3OC)n2c1 returned Mtb FBA inh 8 and PrPC surface inh -3.
`Cc1cc(=O)oc2cc(NC(=O)c3ccccc3Cl)ccc12` gave Mtb hypoxia inh -6, Yp Topo-I inh 4, Mtb FBA inh 96*, PrPC surface inh 8, PrP UTR inh -152, GDH-TPI counter-1 22, Mtb FBA confirm 0 and GDH-TPI counter-2 0.
Screening COCCNC(=O)c1cn(CCOC)c(=O)c2c1c1ccccc1n2C returned Mtb hypoxia inh 2, Yp Topo-I inh 3, Mtb FBA inh 27*, PrPC surface inh -3, PrP UTR inh -8, GDH-TPI counter-1 14, Mtb FBA confirm 134* and GDH-TPI counter-2 104*.
`CCC(C)C(=O)Nc1nnc(-c2cccs2)s1` (stereo unspecified) gave Yp Topo-I inh -8, Mtb FBA inh 32*, PrPC surface inh -1, PrP UTR inh -34, GDH-TPI counter-1 10, Mtb FBA confirm 51* and GDH-TPI counter-2 47*.
`CC1CCC2C(=O)N3C(CCC(C)C3c3cccc(N4CCCC4=O)c3)C(=O)N2C1c1cccc(N2CCCC2=O)c1` (stereo unspecified) gave Mtb hypoxia inh -4.
CC(C)(C)C(=O)OCc1ccc(C2=CC(=O)CC(C)(C)C2=O)cc1 was read as Yp Topo-I inh 31, Mtb FBA inh -3, PrPC surface inh -4 and GDH-TPI counter-1 -5.
Screening COc1cccc(-c2nc(-c3ccccc3)c(-c3ccccc3)[nH]2)c1OCC(=O)O returned Mtb hypoxia inh 4, Yp Topo-I inh 5, Mtb FBA inh 84*, PrPC surface inh 5, PrP UTR inh -39, GDH-TPI counter-1 12, Mtb FBA confirm 70* and GDH-TPI counter-2 54*.
Screening COCCNC(=O)c1c(N)n(/N=C/c2ccc(F)cc2)c2nc3ccccc3nc12 returned Yp Topo-I inh -1, Mtb FBA inh 1, PrPC surface inh 3 and GDH-TPI counter-1 7.
`CC(NC(=O)c1[nH]cnc1C(=O)Nc1ccc(Cl)cc1)C(=O)OC(C)(C)C` (stereo unspecified) gave Mtb hypoxia inh -4.
`Cc1c(CC(=O)N2C[C@H]3C[C@@H](C2)c2cccc(=O)n2C3)c(=O)oc2cc3occ(C(C)(C)C)c3cc12` gave Yp Topo-I inh 16, Mtb FBA inh 14, PrPC surface inh -8, PrP UTR inh -21 and GDH-TPI counter-1 8.
Screening Nc1c(C(=O)NCCc2ccccc2)sc2nc(N3CCOCC3)c3c(c12)CCCC3 returned Mtb hypoxia inh -10, Yp Topo-I inh 25, Mtb FBA inh 82*, PrPC surface inh 9, PrP UTR inh -29, GDH-TPI counter-1 16, Mtb FBA confirm 26 and GDH-TPI counter-2 14*.
Screening CC(C)OCCCn1c(=N)c(C(N)=S)cc2c(=O)n3ccccc3nc21 returned Mtb hypoxia inh 14, Yp Topo-I inh -7, Mtb FBA inh 71*, PrPC surface inh -26, PrP UTR inh -19, GDH-TPI counter-1 8, Mtb FBA confirm 92* and GDH-TPI counter-2 81*.
CN(C)C=Nc1nc2nccc(-c3ccc(Cl)cc3)n2n1 was read as Mtb hypoxia inh 5.
`COc1ccc(C=NNC(=O)c2ccc([N+](=O)[O-])cc2)cc1COc1c(F)c(F)cc(F)c1F` gave Mtb hypoxia inh 0.
O=S(=O)(c1cccc(-c2cn3cccnc3n2)c1)N1CCCCCC1 was read as Mtb hypoxia inh 4, Yp Topo-I inh -1, Mtb FBA inh 62*, PrPC surface inh -1, PrP UTR inh -11, GDH-TPI counter-1 5, Mtb FBA confirm 58* and GDH-TPI counter-2 49*.
